# KB-V1 cytotox: qHTS assay for MDR1-selective chemotherapeutics: Primary screen using the drug-selected MDR subline cells KB-V1; 400,000 tested, 3.4% active; KB-V1 MDR cells viability, CellTiter-Glo, 72 h; Potency, µM (titrated, usually from 46.1 µM), actives largely listed as cytotoxic; note: nearly all actives have a fitted effect of over 60% in size
#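 Luminescent ATP read-out (CellTiter-Glo, 10 min) measures survival of drug-selected KB-V1 MDR cells after 72 h, 37 degrees C compound exposure. Medium: phenol-red-free DMEM, 10% FBS. Values from fitted concentration-response curves.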
# HT1080 IDH1KD tx: qHTS for induction of synthetic lethality in tumor cells producing 2HG: qHTS for the HT-1080-IDH1KD cell line; HT-1080 IDH1 knockdown viability, ATP luminescence, 48 h; Potency, µM (series often up to 46.1 µM), usual class: cytotoxic; 360,000 tested, 2% active; AID 686971, 2013
#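 Cytotoxicity counter-line: IDH1KD HT-1080, 48 h, CellTiter-Glo. Curves classed by r2, magnitude and activity.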
# SW480 rereplic: A quantitative high throughput screen for small molecules that induce DNA re-replication in SW480 colon adenocarcinoma cells; Potency, µM (series often up to 46.1 µM), actives largely listed as activators; AID 624297, 2012; SW480 DNA re-replication, Hoechst DNA content imaging, 48 h; 340,000 tested, 1.8% active; note: nearly all actives have a fitted effect of over 55% in size
#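 Image-based DNA-content assay: after two days of treatment, nuclei were labelled with the DNA dye Hoechst and imaged, and hits were compounds raising the count of nuclei showing high fluorescence intensity.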
# MCF10A rerep: A quantitative high throughput screen for small molecules that induce DNA re-replication in MCF 10a normal breast cells; Potency, µM (top dose mostly 46.1 µM), usual class: activators; MCF 10A DNA re-replication, Hoechst nuclear intensity, 48 h; 350,000 tested, 2.9% active; note: nearly all actives have a fitted effect of over 50% in size
# HT1080-NT tox: qHTS for induction of synthetic lethality in tumor cells producing 2HG: qHTS for the HT-1080-NT fibrosarcoma cell line | AID 686970, 2013 | HT-1080-NT fibrosarcoma viability, CellTiter-Glo ATP luminescence, 48 h | Potency, µM (series often up to 46.1 µM), usual class: cytotoxic | 360,000 tested, 1.6% active;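 note: NT is the 2HG producing partner of a matched IDH1 knockdown line; nearly all actives have a fitted effect of over 55% in size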
#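 HT-1080-NT; 750 cells/well; 5% FBS RPMI; 48 h compound, 37 degrees C; CellTiter-Glo luminescence; curve fitting and curve-class assignment.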
# KB-3-1 cytotox: qHTS assay for MDR1-selective chemotherapeutics: Primary screen using the parental adenocarcinoma cell KB-3-1. KB-3-1 viability, CellTiter-Glo ATP luminescence, 72 h. Potency, µM (doses to about 46.1 µM), most hits filed as cytotoxic. 400,000 tested, 1.4% active; note: nearly all actives have a fitted effect of over 60% in size
#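 Luminescent ATP read-out (CellTiter-Glo) measures survival of drug-naive KB-3-1 cells after 72 h compound exposure at 37 °C. Titration series was screened from lowest to highest concentration, with DMSO vehicle plates as background controls.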
# Numbers stand for hits; i = inactive; ? = inconclusive; nt = no result shown; [ ] = remark or other dose. Hits are enriched below; roughly 8% of the tested compounds scored in any of these assays. Calls come from the whole dose curve; as a rule, active = well fitted curve in the direction sought with a large enough effect; inconclusive = small, poorly fitted or top-dose-only effect, or another doubt; inactive = no such curve, though single readings can be large; an effect the other way counts as inactive or inconclusive.
SMILES,KB-V1 cytotox,HT1080 IDH1KD tx,SW480 rereplic,MCF10A rerep,HT1080-NT tox,KB-3-1 cytotox
Cc1sc2ncnc(N3CCC(C(=O)Nc4ccc(C#N)c(Cl)c4)CC3)c2c1C,i,?,i,13µM,?,i
Cc1ccccc1NC(=O)c1cc(-c2ccccc2)n(CCCN2CCOCC2)c1C,i,i,i,i,i,i
COc1ccc(C(=O)c2[nH]c(N)c(C(N)=O)c2-c2ccc(OC)c(OC)c2)cc1,i,?,nt,nt,i,i
CC[C@@H](O)C[C@H]1CCC[C@@]2(C[C@@H]3OC(=O)/C=C/[C@@](C)(O)[C@@H](O)[C@H](C)[C@@H](O)[C@H](OC4CCC(N(C)C)C(C)O4)[C@@H](O)[C@](C)(O)CCCCC/C=C/[C@@H]4CC(C)(C)O[C@@]4(O)C[C@H](O2)[C@H]3C)O1 (stereo partly specified),0.073µM,?,?,?,i,0.16µM
CC(=O)[O][Hg][c]1ccccc1,nt,nt,?,i,nt,nt
O=C(c1cc(C(=O)NCc2ccccc2)c(=O)n(Cc2ccccc2)c1)c1cc(Br)ccc1O,2.3µM,?,?,i,i,?
Cc1nn(C)cc1/C=C1/CC2C3CC=C4CC(O)CCC4(C)C3CCC2(C)C1=O (stereo unspecified),18µM,i,i,?,i,i
Cc1ccc2c(c1)C1CN(C)CCC1N2C(=O)c1ccccc1NS(=O)(=O)c1cccc(C(F)(F)F)c1 (stereo unspecified),i,?,i,?,i,i
CC[n+]1c(-c2ccccc2)c2cc(N)ccc2c2ccc(N)cc21,?,16µM,i,i,?,?
O=c1[nH]c(=S)n(CCC2=CCCCC2)c(O)c1C=NC1CCN(Cc2ccccc2)CC1,5.8µM,i,i,i,i,?
Cc1cc(O)cc2c1O[C@](C)(CCC[C@H](C)CCC[C@H](C)CCCC(C)C)CC2,nt,nt,i,i,nt,nt
COC(=O)C1=C(C(=O)OC)C2c3ccccc3C1c1ccccc12,15µM,i,i,i,i,i
Cc1ccc(O)c(C(=O)c2cc(C(=O)NCc3ccccc3)c(=O)n(Cc3ccccc3)c2)c1,i,i,i,i,i,i
CC(=O)Nc1cc(C(=O)N2CCC3(CC2)OCCO3)ccc1S(=O)(=O)c1ccc(C)cc1,i,i,i,i,i,i
Cn1cc(/C=C(\C(=O)O)C(C(=O)O)=C2CCCCC2)c2ccccc21,i,i,i,i,i,i
CCCCn1c(O)c(C(C)=NCCc2ccccc2)c(=O)[nH]c1=O,?,i,i[9.22 µM],i,i,i
CCOP(=O)(OCC)c1nc(-c2ccc(Cl)cc2)oc1NCc1ccccc1,?,i,i,i,i,i
NCC(=O)c1ccc2ccccc2c1,i,nt,nt,nt,nt,i
CCc1ccc(N2C(=O)NC(=O)/C(=C/c3cccn3CCOc3ccc(C(C)CC)cc3)C2=O)cc1 (stereo unspecified),i,i,13µM,13µM,i,i
O=C(Cn1c(=O)oc2ccccc21)NCCc1ccccc1,i,i,i,i,i,i
OC[C@@H](O)[C@H]1O[C@@H]2OC(C(Cl)(Cl)Cl)O[C@H]2[C@H]1O (stereo partly specified),nt,nt,i,i,nt,nt
